Bioassay records deposited in PubChem BioAssay by National Center for Advancing Translational Sciences (NCATS).
Eya2 phos inh: inhibitors of human Eya2 phosphatase activity | O00167 | recombinant Eya2, OMFP fluorescence dephosphorylation (OMFP is methylfluorescein phosphate) | Potency, µM (doses to about 76.9 µM), usual class: inhibitors | 330,000 tested, 0.006% active
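Eya2 (0.2 uM) preincubated 10 min at ambient with compound, then OMFP substrate added at 50 uM; 10 min reaction in 50 mM HEPES pH 7.5, 50 mM NaCl, 5 uM MgCl2, 0.05% BSA, 1 mM DTT. Fluorescence read at Ex 485/Em 525 nm.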
B2AR arrestin: agonists driving beta-arrestin recruitment to human beta2-adrenergic receptor. P07550. beta-arrestin recruitment to beta2AR, cell-based reporter. Potency, µM (series often up to 46.1 µM), actives largely listed as activators. 330,000 tested, 0.02% active. AID 492947; also: nearly all actives have a fitted effect of over 65% in size
L3MBTL1 block: blocks human L3MBTL1; Q9Y468; AlphaScreen L3MBTL1–H3K9me1 peptide binding; Potency, µM (highest dose often 57.1 µM), usual class: inhibitors; 230,000 tested, 0.66% active; AID 485360; also: nearly all actives have a fitted effect of over 60% in size
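AlphaScreen proximity signal between nickel-chelate acceptor and streptavidin donor beads (final 10 ug/mL) reports binding of 50 nM L3MBTL1 to 75 nM biotin-H3 K9me1 peptide; complex incubated with compounds 30 min at room temperature; cefsulodin titration as control.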
Six1-Eya2 inh: blocks human Six1 binding to Eya2; AlphaScreen GST-Six1/His-Eya2 binding, biochemical; stronger effect = lower value; activity change, % (no concentration beside the values); AID 651725; 360,000 tested, 0.56% active; in the data active = activity change below about -65%; inconclusive = mostly about -30% to -63%
Target sequence (O00167 whole entry, looked up): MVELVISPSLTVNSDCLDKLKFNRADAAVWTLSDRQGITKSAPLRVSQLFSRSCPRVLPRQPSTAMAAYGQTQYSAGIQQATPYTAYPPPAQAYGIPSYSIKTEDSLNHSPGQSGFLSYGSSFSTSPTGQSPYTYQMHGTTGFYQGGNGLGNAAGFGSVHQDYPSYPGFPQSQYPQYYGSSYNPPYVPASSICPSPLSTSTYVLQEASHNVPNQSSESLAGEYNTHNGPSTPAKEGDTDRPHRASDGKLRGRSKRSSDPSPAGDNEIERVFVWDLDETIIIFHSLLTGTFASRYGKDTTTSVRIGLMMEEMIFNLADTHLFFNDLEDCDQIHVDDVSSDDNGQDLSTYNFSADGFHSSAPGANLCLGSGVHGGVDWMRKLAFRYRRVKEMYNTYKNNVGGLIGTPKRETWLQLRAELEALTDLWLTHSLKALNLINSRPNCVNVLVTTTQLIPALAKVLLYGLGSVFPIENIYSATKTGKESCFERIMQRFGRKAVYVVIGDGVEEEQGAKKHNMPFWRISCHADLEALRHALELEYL
Target sequence (Q15475 whole entry, looked up): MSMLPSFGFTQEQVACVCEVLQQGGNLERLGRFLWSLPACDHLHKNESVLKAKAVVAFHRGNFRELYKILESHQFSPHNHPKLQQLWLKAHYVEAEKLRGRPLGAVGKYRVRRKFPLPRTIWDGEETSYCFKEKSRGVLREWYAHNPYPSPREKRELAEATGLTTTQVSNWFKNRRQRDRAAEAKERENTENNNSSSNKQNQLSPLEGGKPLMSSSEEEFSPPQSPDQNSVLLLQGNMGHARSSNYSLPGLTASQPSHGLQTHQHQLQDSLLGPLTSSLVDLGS
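Homogeneous AlphaScreen proximity assay pairing GST-Six1 with His-tagged Eya2 (added as 5X mix: 250 nM and 500 nM) in 50 mM Tris pH 8.0, 300 mM NaCl, 1 mM TCEP. Glutathione donor and nickel acceptor beads; 1 h, 37 °C, dark.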
CtBP-E1A blk: inhibitors of CtBP/E1A interaction; AID 651724; activity change, % (no concentration beside the values); 340,000 tested, 0.49% active; AlphaScreen GST-E1A/His-CtBP binding, 1536-well; stronger effect = lower value; in the data active = activity change below about -65%; inconclusive = mostly about -30% to -63%
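Protein mix (5X: 125 nM each GST-E1A, His-CtBP) was incubated with pinned compound 2 h at 37 deg C in dark, in 50 mM Tris pH 8.0 buffer with 300 mM NaCl. Glutathione donor and nickel acceptor beads followed; AlphaScreen signal read after 1 h.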
Each line names hits and unclear results; the compound was inactive in the other large screens. The list is not random: actives were taken first. Their share in the collection is about 0.9%. Unless noted, calls follow the shape of the dose curve; as a rule, active = well fitted curve in the direction sought with a large enough effect; inconclusive = small, poorly fitted or top-dose-only effect, or another doubt; inactive = no such curve, though single readings can be large; an effect the other way counts as inactive or inconclusive.

CC1(C)c2ssc(=S)c2-c2ccccc2N1C(=O)CSC1=NCCS1	L3MBTL1 block 14.1µM, Six1-Eya2 inh inconclusive, CtBP-E1A blk inconclusive
O=C1NC[C@@H](CCCCN2C[C@H](Cc3ccc(O)cc3)N(CCC3CCCCC3)C(=O)C2=O)N(Cc2ccccc2)C1=O	none (no result: Eya2 phos inh, B2AR arrestin, L3MBTL1 block)
COc1cccc(Nc2nc(C(N)CO)cs2)n1 (stereo unspecified)	Six1-Eya2 inh inconclusive, CtBP-E1A blk -75.7 (no result: Eya2 phos inh, B2AR arrestin, L3MBTL1 block)
Clc1ccc(CNc2ccc3nnc(-c4ccccc4)n3n2)cc1	none
CC(Oc1ccc(F)cc1)C(=O)Nc1nc(-c2ccccn2)cs1 (stereo unspecified)	L3MBTL1 block inconclusive, CtBP-E1A blk -79.2
O=[N+]([O-])c1cc(/C=N/Nc2nc3ccccc3[nH]2)c(O)cc1O	L3MBTL1 block inconclusive, Six1-Eya2 inh -96.8, CtBP-E1A blk -98.6
COc1ccc(NC(=O)CN2C(=O)COc3ccc(S(=O)(=O)N4CCOCC4)cc32)cc1Cl	CtBP-E1A blk -92 (no result: L3MBTL1 block)
O=C(Oc1ccc(C(=S)N2CCOCC2)cc1)c1ccc(Br)cc1	Six1-Eya2 inh -88.9
Cc1cc(=O)[nH]c(NNC(=O)c2ccc(Cl)cc2)n1	none (no result: Eya2 phos inh, B2AR arrestin, L3MBTL1 block)
Oc1c(Cl)cc(Cl)cc1CNc1nccs1	Six1-Eya2 inh -65.2, CtBP-E1A blk -82.8
CCN(CC)c1ccc(/C=N/NC(=O)c2ccc3nc[nH]c3c2)c(O)c1	Six1-Eya2 inh inconclusive, CtBP-E1A blk -75.5 (no result: L3MBTL1 block)
CC(C)C1Oc2ccccc2N(CC(=O)NC2CCCCC2)C1=O (stereo unspecified)	none (no result: L3MBTL1 block)
CCN(CC)c1ccc(/C=N/NC(=O)OC)c(O)c1	none (no result: L3MBTL1 block)
CC(=O)Nc1ccc(S(=O)(=O)NC(C)C(=O)NCC(c2ccco2)N(C)C)cc1 (stereo unspecified)	none
O=C(CCS(=O)(=O)c1ccc(F)cc1)Nc1nc(-c2ccccn2)cs1	Six1-Eya2 inh -76.3 (no result: L3MBTL1 block, CtBP-E1A blk)
Cc1ccc(S(=O)(=O)/N=C2\C=C(Nc3ccc(O)cc3)C(=O)c3ccccc32)cc1	L3MBTL1 block inconclusive, Six1-Eya2 inh -77.5, CtBP-E1A blk -69.2
O=C(/C=C/c1ccco1)Oc1ccc(C(=S)N2CCOCC2)cc1	Six1-Eya2 inh -89.4, CtBP-E1A blk -93.1 (no result: L3MBTL1 block)
Oc1ccc(/C=N/NC(=S)Nc2cccnc2)cc1	none (no result: L3MBTL1 block, CtBP-E1A blk)
CCOC(=O)N1CCN(Cc2cc(Cl)c3cccnc3c2O)CC1	Eya2 phos inh inconclusive, Six1-Eya2 inh -77.6, CtBP-E1A blk -90.9
COCCN1CN(S(=O)(=O)c2ccc(Cl)cc2)c2nc3ccccc3nc21	none
O=C(Cn1cnc([N+](=O)[O-])n1)N/N=C/c1cc(Cl)ccc1O	L3MBTL1 block 17.8µM, Six1-Eya2 inh -92.0, CtBP-E1A blk -94.1
Cc1nc(Nc2ccc(C(=O)O)cc2)nc(Nc2ccc(C(=O)O)cc2)c1[N+](=O)[O-]	Six1-Eya2 inh -75.1 (no result: CtBP-E1A blk)
NCc1csc(Nc2ncccn2)n1	Six1-Eya2 inh -72.5, CtBP-E1A blk -80.6 (no result: Eya2 phos inh, B2AR arrestin, L3MBTL1 block)
O=[N+]([O-])c1ccc(C=Nc2ccc(Cl)c([N+](=O)[O-])c2)s1	L3MBTL1 block inconclusive (no result: Six1-Eya2 inh, CtBP-E1A blk)
CCOC(=O)NC1(Nc2ccc(Cl)cn2)Oc2ccccc2O1	L3MBTL1 block 11.2µM (no result: Six1-Eya2 inh, CtBP-E1A blk)
O=C(O)CCN1C(=O)/C(=C\c2ccc(-c3nc4ccccc4s3)o2)SC1=S	Six1-Eya2 inh inconclusive, CtBP-E1A blk -75 (no result: L3MBTL1 block)
CCCC(c1nnnn1CS(=O)(=O)c1ccc(C)cc1)N1CCN(CC)CC1 (stereo unspecified)	none
